Data published in PubChem BioAssay (NCATS).
The source made the active and inactive calls. Calls come from the whole dose curve.

molecular target: Guanidinoacetate N-methyltransferase (Homo sapiens) (UniProt Q14353); assay: Confirmatory Screen for Target Class Profiling of Small Molecule Inhibitors of Methyltransferases (AID 1745852); conditions: MTase-Glo luminescence, SAH detection, recombinant enzyme; activity change, negative = inhibition: at 57.3 µM (top of the series) unless noted; series mostly up to 57.3 µM
% is set by controls: 0 for no effect and ±100 for the full control effect; potency is the fitted concentration of half-maximal effect.

Work on `Cc1cc(-c2cc3c(cn2)N(C)CCN(C)C3)ccn1` yielded an activity change, negative = inhibition of 4.1% [at 114 µM].

Point of comparison: `CNc1cc(C2CC(NC(=O)COc3ccc(Cl)cc3C)C2)nc(N)n1` (stereo not given), activity change, negative = inhibition 2.13%. Against it:
- O=[S+]1([O-])NC2(CCCN(Cc3c(F)cccc3Cl)C2)COc2ccccc21 (stereo not given) — higher, 2.18%
- COc1ccccc1CNC(=O)C1(C)Cn2c(cc3ccccc32)C(=O)N1Cc1ccc(OC)c(OC)c1 (stereo not given) — lower, 0%
- COc1cccc([S+](=O)([O-])N2CCC3(C2)N=C(c2cccnc2)C(=O)N3)c1 (stereo not given) — lower, -6.21%
- COc1ccc(NC(=O)CCc2ccnc(N3CCCC3)c2)c(OC)c1 — lower, -3.43%
- Cc1cccc(N2CCN(C(=O)CCc3nnc4n(CC(C)C)c(=O)c5ccccc5n34)CC2)c1C — higher, 2.51%
- Cc1cnc(C2CC2)n1C1CCN(S(=O)(=O)c2ccc3c(c2)OCCO3)CC1 — lower, -2.25%
- COC(=O)C(Cc1c[nH]c2ccccc12)NC(=O)c1ccccc1Br (stereo not given) — lower, 0%

Point of comparison: `O=C(NCc1cccc(F)c1)c1nc2c(o1)CCN(CC1CCCC1)CC2`, activity change, negative = inhibition 18.3% [at 85.7 µM]. Against it:
- Cc1noc(C)c1-c1cnc(Nc2ccncc2)c2c1CCO2 — lower, 1.39% [at 85.7 µM]
- COc1ccccc1CC(=O)N1CCCc2ncc(C(=O)Nc3cccc(Cl)c3)cc21 — lower, 2.54% [at 85.7 µM]

For `O=C(NCc1ccc2c(c1)OCO2)c1sc(=S)n2c1[nH]c(=O)c1ccc(Cl)cc12`, the Potency was 24.1 µM (active).
With `O=C(NCc1cccc(Cl)c1)c1sc(=S)n2c1[nH]c(=O)c1cc3c(cc12)OCO3` the Potency was 27.1 µM (active).

In the case of `Cc1ccc(NC(=O)CSc2nnc3n(CC(C)C)c(=O)c4ccccc4n23)cc1`, the “outcome” value is reported as “inactive”.
